MRP resist rev = MRP-mediated drug resistance reversal | H69AR cells + 2 uM doxorubicin, CellTiter-Glo, 72 h | differential viability (reversal), % at 10 µM | 85,000 compounds, 0.04% hits;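 active means viability drop by adding the cancer drug above about 55%, with treated viability meeting a 40% cutoff, limit read from the data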;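 further: larger differential means the compound sensitizes cells more to doxorubicin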
CYP2C9 act = increases human cytochrome P450 2C9 activity; activation factor at 5 µM; 96,000 compounds, 1.4% hits; recombinant CYP2C9, luciferin-H conversion, luminescence; active compounds read high; factor 1 = untreated enzyme, 0 = blocked; P11712;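 active means activation factor of 2 or more for CYP2C9 at a 5 µM dose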
CYP2C9 inh = inhibitors of human CYP2C9 | CYP2C9 Supersomes, luciferin-H conversion, luminescence | AID 777 | inhibition, % at 5 µM | 96,000 compounds, 20% hits;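 active means blocking of liver enzyme CYP2C9 beyond about 50% at 5 µM, limit read from the data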
MRP-1 activ = activators of MRP-1. H69AR cells + doxorubicin, viability rescue, CellTiter-Glo. viability increase, % at 10 µM. 140,000 compounds, 0.61% hits;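 active means viability gain under doxorubicin at or above a set limit, the compound median plus 3 SD, cut at about 4.7% in these data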;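 further: MRP-1 overexpressing cells given doxorubicin 25 µM after compound pretreatment; 18-22 h compound pretreatment then 72 h with doxorubicin before readout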
CYP2C19 act = activators of human cytochrome P450 2C19 | AID 1025 | P33261 | activation factor at 5 µM | 96,000 tested, under 10 active | recombinant CYP2C19, luciferin-H EGE luminescence; active compounds read high; 0 = fully inhibited enzyme, 1 = untreated enzyme;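 active means activation factor of at least 2 at 5 µM in the primary screen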
Target sequence (P33261 whole entry, looked up): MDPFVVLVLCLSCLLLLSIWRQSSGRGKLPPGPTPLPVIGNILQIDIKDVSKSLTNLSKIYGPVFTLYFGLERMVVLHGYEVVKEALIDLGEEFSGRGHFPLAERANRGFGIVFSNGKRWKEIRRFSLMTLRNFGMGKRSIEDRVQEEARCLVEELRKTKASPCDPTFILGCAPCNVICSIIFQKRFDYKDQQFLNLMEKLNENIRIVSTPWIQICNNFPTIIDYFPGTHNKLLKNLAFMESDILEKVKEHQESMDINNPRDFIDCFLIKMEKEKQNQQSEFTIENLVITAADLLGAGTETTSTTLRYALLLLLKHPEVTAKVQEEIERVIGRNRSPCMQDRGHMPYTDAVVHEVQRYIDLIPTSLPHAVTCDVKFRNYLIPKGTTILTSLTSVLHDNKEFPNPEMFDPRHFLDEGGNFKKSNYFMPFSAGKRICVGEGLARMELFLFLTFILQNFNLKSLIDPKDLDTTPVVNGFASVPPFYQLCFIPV
CYP2C19 inh = human CYP2C19 inhibition; 96,000 compounds, 21% hits; P33261; CYP2C19 Supersomes, luciferin-H EGE luminescence, 30 min; inhibition, % at 5 µM;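 active means CYP2C19 inhibition above a set limit at 5 µM in the primary screen, cut at about 50% in these data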
Each line names hits and unclear results; the compound was inactive in the other large screens. Shown are actives, neighbours in structure and some others; about 21% of the full set was active somewhere.

COc1ccc(CNC(C)C2COc3ccccc3O2)c(OC)c1 (stereo not drawn)	CYP2C19 inh 87
c1ccc(-c2onc3c2CCCC3)cc1	CYP2C19 inh 57.8
CC1(C)SC(=S)N(Cc2ccc3c(c2)OCO3)C1N(O)C(=O)NC1CCCCC1 (stereo not drawn)	CYP2C9 inh 72
CN1/C(=C\C=Nc2cc(S(=O)(=O)N3CCOCC3)ccc2N2CCOCC2)C(C)(C)c2ccccc21	none (no result: MRP resist rev, CYP2C9 act, CYP2C9 inh, CYP2C19 act, CYP2C19 inh)
CC(C)OCCCNC(=O)NC12CC3CC(CC(C3)C1)C2	CYP2C19 inh 57
O=C(NCCc1ccc(S(=O)(=O)N2CCCC2)cc1)c1cccs1	CYP2C9 inh 62
O=C1NC2(CCCCCC2)C(=O)N1Cc1ccc([N+](=O)[O-])cc1	none (no result: MRP resist rev, CYP2C9 act, CYP2C9 inh, CYP2C19 act, CYP2C19 inh)
CCN1CCc2c(C#N)c(N3CCOCC3)nc(NCCO)c2C1	none
COCCNC(=S)N/N=C/c1ccc(OCc2ccc(C(=O)OC)cc2)cc1	none (no result: MRP resist rev, CYP2C9 act, CYP2C9 inh, CYP2C19 act, CYP2C19 inh)
O=C(NC(c1ccccc1)c1c(O)ccc2ccccc12)c1ccccc1Cl (stereo not drawn)	CYP2C9 inh 93, CYP2C19 inh 76 (no result: MRP resist rev)
COCCN1CN(S(=O)(=O)c2ccccc2)c2nc3ccccc3nc21	CYP2C9 inh 63, CYP2C19 inh 83
C=CCN1C(=O)C(O)(CC(=O)c2ccccc2)c2ccccc21 (stereo not drawn)	CYP2C19 inh 74.6
CCOC(=O)C(CCCOc1cccc(CC)c1)C(=O)OCC	none
CCCC(=O)Nc1cccc(C(=O)Nc2nccs2)c1	CYP2C9 inh 55
CC(SCCc1ccccn1)C(=O)O (stereo not drawn)	none
CSc1ccc(Cl)c(C(=O)OCC(=O)Nc2ccccc2OC(F)F)c1	none (no result: MRP resist rev, CYP2C9 act, CYP2C9 inh, CYP2C19 act, CYP2C19 inh)
CC(C)NC(=O)CSc1nnc(-c2ccc(S(=O)(=O)N3CCCC3)cc2)n1CC1CCCO1 (stereo not drawn)	none
CC(=O)NC1=NN(C(C)=O)C2(CCCCC2)S1	none (no result: CYP2C9 act, CYP2C9 inh, CYP2C19 act, CYP2C19 inh)
O=C(OCn1nnc2ccccc2c1=O)c1ccc2ncsc2c1	CYP2C9 inh 57, CYP2C19 inh 53
Cn1c(CN2CCOCC2)c(C#N)c2ccccc21	CYP2C19 inh 88
CC(C)c1c(C#N)c(N)nc(SCC(=O)c2cc3ccccc3oc2=O)c1C#N	CYP2C9 inh 92
Cc1ccc(S(=O)(=O)Nc2ccc(Cl)cc2)cc1NC(=O)Cn1cnc2c1c(=O)n(C)c(=O)n2C	none (no result: MRP resist rev, CYP2C9 act, CYP2C9 inh, CYP2C19 act, CYP2C19 inh)
O=C1CC(N(CCc2ccccc2)C(=S)Nc2ccccc2)C(=O)N1c1ccccc1 (stereo not drawn)	none (no result: MRP resist rev, CYP2C9 act, CYP2C9 inh, CYP2C19 act, CYP2C19 inh)
Cc1cc2c(c(=O)n1C1CC1)C(c1cccc(Cl)c1)C(C#N)=C(N)O2 (stereo not drawn)	none
O=c1cc(-c2ccccc2)n(S(=O)(=O)c2ccc3ccccc3c2)o1	none (no result: CYP2C9 act, CYP2C9 inh, MRP-1 activ, CYP2C19 act, CYP2C19 inh)
Cc1ccc(-c2nnc(SCC(=O)Nc3nc4c(s3)CCCC4)n2C)cc1	none
Cc1ccc(NC(=O)/C(=C/c2cccc(Br)c2)NC(=O)c2ccco2)cc1	none (no result: MRP resist rev, CYP2C9 act, CYP2C9 inh, CYP2C19 act, CYP2C19 inh)
COC(=O)CNc1nc(-c2cccnc2)nc2ccccc12	CYP2C9 inh 56.5
O=C(c1cccc(S(=O)(=O)N2CCCCC2)c1)N1CCc2ccccc21	none (no result: MRP resist rev, CYP2C9 act, CYP2C9 inh, CYP2C19 act, CYP2C19 inh)
CCOC(=O)C1C(=O)C=C(c2ccc(C)cc2)CC1c1ccco1 (stereo not drawn)	CYP2C9 inh 80, CYP2C19 inh 54
COC(=O)c1ccccc1NC(=O)CN1CCC(n2nnc3cc(F)ccc32)CC1	none
COc1cc(CNC2CCCCCC2)cc(OC)c1O	none
Cc1c(Cl)cccc1NC(=O)c1cc(C2CC2)on1	CYP2C19 inh 83.9
Nc1c(C(=O)NC2CC2)c2nc3ccccc3nc2n1-c1ccc2c(c1)OCO2	none
CC(C)(C)C(=O)C(Cc1ccccc1)n1cncn1 (stereo not drawn)	CYP2C9 inh 56.0
COc1ccccc1-n1cnc2cc(NS(=O)(=O)c3ccc(Br)cc3)ccc21	CYP2C9 inh 99, CYP2C19 inh 98
O=C(c1ccc(Br)o1)N1CCN=C1SCc1cccnc1	CYP2C9 inh 64.2, CYP2C19 inh 89.0
CC1(C)CC(=O)C2=C(C1)N(c1ccccc1)C(N)=C(C#N)C2c1ccccc1 (stereo not drawn)	none (no result: CYP2C9 act, CYP2C9 inh, CYP2C19 act, CYP2C19 inh)
CC(C)(C)OC(=O)N/N=C\C=C\c1ccc2c(c1)OCO2	none (no result: MRP resist rev, CYP2C9 act, CYP2C9 inh, CYP2C19 act, CYP2C19 inh)
O=C(Nc1ccc(Oc2nnc(-c3ccccc3)c3ccccc23)cc1)c1ccccc1	none (no result: MRP resist rev, CYP2C9 act, CYP2C9 inh, CYP2C19 act, CYP2C19 inh)
Cc1cc(C(=O)OCC(=O)Nc2nc(-c3ccccc3)cs2)c(C)o1	none
Cc1ccc(/C(CSc2nccn2-c2ncc(C(F)(F)F)cc2Cl)=N\O)cc1	CYP2C9 inh 52, CYP2C19 inh 56 (no result: MRP resist rev)
Cn1c(CN2CCCCC2)nc2cc(NS(=O)(=O)c3ccc(Cl)cc3)ccc21	CYP2C9 inh 67.3
O=C1COc2ccc(C(=O)c3ccccc3C(=O)NCc3ccccc3)cc2N1	CYP2C19 inh 75.4
CCOC(=O)c1[nH]c2ccc(OCC)cc2c1NC(=O)CN1CCN(c2ccccc2)CC1	none
CC(C)Oc1ccc(C(CC(=O)NCc2ccco2)c2ccccc2)cc1 (stereo not drawn)	CYP2C9 inh 68, CYP2C19 inh 61
O=C1C=C(NCc2ccc(Cl)cc2)CC(c2ccco2)C1 (stereo not drawn)	CYP2C9 inh 60, CYP2C19 inh 93
CC1Cc2ccccc2N1S(=O)(=O)c1cccc(C(=O)NCCCO)c1 (stereo not drawn)	CYP2C19 inh 52
c1ccc2c3c(cc(N4CCOCC4)c2c1)OC1(N2CCOCC2)CCCCC1O3 (stereo not drawn)	CYP2C9 inh 80, CYP2C19 inh 95
Cc1cnc(NC(=O)c2cc3c(s2)CCCC3)s1	none
Cc1c(NC(=O)C(Sc2ccccc2)c2ccccc2)cccc1[N+](=O)[O-] (stereo not drawn)	none (no result: MRP resist rev)
O=C(c1cc(-c2ccncc2)nc2ccc(Br)cc12)N1CCN(c2ccccn2)CC1	CYP2C9 inh 97.9, CYP2C19 inh 79.3
CC(C)CNC(=S)Nc1ccc(Oc2ccccc2)cc1	none (no result: MRP resist rev, CYP2C9 act, CYP2C9 inh, CYP2C19 act, CYP2C19 inh)
COc1ccc(C2C(C#N)=C(N)OC3=C2C(=O)CC(C)(C)C3)cc1Cn1cc([N+](=O)[O-])cn1 (stereo not drawn)	none (no result: MRP resist rev, CYP2C9 act, CYP2C9 inh, CYP2C19 act, CYP2C19 inh)
Cc1ccc(OCc2nnc(SCc3nc4ccccc4[nH]3)n2Cc2ccco2)cc1	CYP2C9 inh 65
FC(F)(F)c1cc(-c2ccco2)nc(N2CCN(Cc3ccccc3)CC2)n1	none (no result: MRP resist rev)
CN1CCN(CC(=O)Nc2ccccc2[N+](=O)[O-])CC1	none (no result: MRP resist rev, CYP2C9 act, CYP2C9 inh, CYP2C19 act, CYP2C19 inh)
CC1CN(c2oc(-c3ccco3)nc2S(=O)(=O)c2ccccc2)CC(C)O1 (stereo not drawn)	none
COC(=O)c1cc(NC(=O)CN(c2ccccc2OC)S(=O)(=O)c2ccccc2)ccc1Cl	CYP2C9 inh 96.8, CYP2C19 inh 52.5 (no result: MRP resist rev)
CCc1c(C(=O)Nc2ccc(OC)cc2)[nH]c(C)c1C(C)=O	none
CCOc1cc(CNCCSc2nnnn2C)cc(Br)c1OCc1ccccc1F	CYP2C19 inh 84 (no result: MRP resist rev)
O=C(c1cc2nc(-c3ccco3)cc(C(F)(F)F)n2n1)N1CCN(Cc2ccccc2)CC1	CYP2C9 inh 64
COc1ccc(C2(CNC(=O)c3cc([N+](=O)[O-])cc([N+](=O)[O-])c3)CCCC2)cc1OC	none (no result: MRP resist rev, CYP2C9 act, CYP2C9 inh, CYP2C19 act, CYP2C19 inh)
Cc1ccc(C)c(NC(=S)NNC(=O)c2sccc2C)c1	CYP2C9 inh 89, CYP2C19 inh 79 (no result: MRP resist rev)
O=C1c2oc3ccccc3c(=O)c2C(c2cccc(F)c2)N1CCCO (stereo not drawn)	CYP2C19 inh 50.1
CC1(C)Cc2c(c(N3CCOCC3)nc3snc(Br)c23)CO1	CYP2C9 inh 67
CCOc1ccccc1NC(=O)C(Sc1ccccc1)c1ccccc1 (stereo not drawn)	none (no result: MRP resist rev)
